Experimental data: PubChem BioAssay (EPA / NIEHS)
Several values for one entry are separate records, joined by “and”; a condition that tells them apart may be missing. Equal values may be shown once. Records with an inconclusive call do not appear. A structure can be active in one record and inactive in another. Activity calls are given as the source filed them. Rule for the calls, unless noted: active = hit-call score of the fitted dose curve at least 0.9, where 1 is the maximum; inactive = score below 0.9.

Tests used:
[1] = ATG_NFI_CIS: Attagene CIS-FACTORIAL HepG2 Assay for human Nuclear Factor I (NFI) (AID 2282989); conditions: HepG2 cis-regulatory reporter, NFI response element transcription; actives raise or lower the signal
In short: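 Multiplexed cis-reporter system in human HepG2 cells reports native TF activity as reporter mRNA induction 24 h post-dose. Fragments labelled with 6-FAM, HpaI-digested and resolved by capillary electrophoresis; activity fitted both directions versus DMSO.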

[2] = molecular target: Myc proto-oncogene protein (Homo sapiens) (UniProt P01106); assay: ATG_Myc_CIS: Attagene CIS-FACTORIAL HepG2 Assay for human Myelocytomatosis (Myc) Proto-Oncogene Transcription Factor (AID 2282990); conditions: HepG2, Attagene cis-reporter transcription factor activity; actives raise or lower the signal
In short: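 After 24 h chemical treatment of HepG2 cells carrying multiplexed cis-regulated reporter constructs, reporter transcripts quantified by RT-PCR and capillary electrophoresis of fluorescent fragments. Gain or loss fitted against DMSO baseline.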

[3] = ATG_NF_kB_CIS: Attagene CIS-FACTORIAL HepG2 Assay for human Nuclear Factor Kappa B (NF-kB) (AID 2282991); conditions: HepG2 Attagene cis-factorial NF-kB reporter mRNA; actives raise or lower the signal
In short: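 HepG2, transient multi-reporter transfection, cis promoter elements (endogenous TFs). 24 h exposure. Total RNA → RT → PCR → 6-FAM label → HpaI → CE. Gain/loss vs DMSO.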

[4] = ATG_NRF2_ARE_CIS: Attagene CIS-FACTORIAL HepG2 Assay for human Nuclear Factor Erythroid 2 Related Factor 2 (NFR2) response to Antioxidant Response Elements (ARE) (AID 2282992); conditions: HepG2 Attagene ARE/NRF2 reporter, transcription factor activity; actives raise or lower the signal;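 for AC50: reporter mRNA level measured by RT-PCR and capillary electrophoresis fluorescence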
In short: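 Endogenous transcription factor activity in human liver HepG2 cells is tracked via a cis-element-driven reporter within a multiplexed set. mRNA induction is read by RT-PCR and capillary electrophoresis after 24 h, with DMSO as baseline.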

[5] = ATG_Oct_MLP_CIS: Attagene CIS-FACTORIAL HepG2 Assay for human Octamer-Binding Transcription Factor (Oct) (AID 2282993); conditions: HepG2 Attagene cis-factorial Oct reporter, mRNA; actives raise or lower the signal
In short: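 After 24 h compound exposure, transfected HepG2 cells were lysed for total RNA; reporter-specific cDNA was PCR-amplified, fluorescently labelled and sized by capillary electrophoresis. Bidirectional curve fitting used DMSO as baseline.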

[6] = molecular target: Cellular tumor antigen p53 (Homo sapiens) (UniProt P04637); assay: ATG_p53_CIS: Attagene CIS-FACTORIAL HepG2 Assay for human p53 Transcription Factor (AID 2282994); conditions: HepG2 p53 cis-element reporter, Attagene mRNA; actives raise or lower the signal
In short: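 Steps: transfect HepG2 with multiplexed cis reporter constructs; dose chemicals 24 h; extract RNA, reverse-transcribe, PCR-amplify reporter sequences; FAM-label, HpaI-digest, resolve fragments by CE. Activity fitted both directions relative to DMSO.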

[7] = BSK_3C_TissueFactor: BioMAP Diversity Plus: 3C Assay for Tissue Factor Biomarker Activity (AID 2282997); conditions: BioMAP 3C HUVEC, tissue factor biomarker readout; actives raise or lower the signal
In short: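 Readout: Tissue Factor ELISA. Cells: human primary umbilical vein endothelium. Time: 24 h after dosing. Analysis: bidirectional fit, DMSO baseline.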

[8] = BSK_3C_uPAR: BioMAP Diversity Plus: 3C Assay for Urokinase-type plasminogen activator receptor (uPAR) Biomarker Activity (AID 2282998); conditions: BioMAP 3C HUVEC, uPAR biomarker ELISA; actives raise or lower the signal
In short: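 Values derive from bidirectional curve fitting relative to DMSO, which served as baseline of activity. uPAR was measured by ELISA in human umbilical vein endothelial primary cultures 24 h after compound addition.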

[9] = BSK_3C_VCAM1: BioMAP Diversity Plus: 3C Assay for Vascular cell adhesion molecule 1 (VCAM1) Biomarker Activity (AID 2282999); conditions: BioMAP 3C HUVEC, VCAM1 ELISA, cytokine-stimulated; actives raise or lower the signal
In short: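 Activity fitted in both directions relative to DMSO, with ELISA measurement of the surface marker on primary HUVEC (3C) at 24 h post-treatment; parallel SRB staining (0.1% SRB, TCA-fixed, 560 nm) flagged overt cytotoxicity.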

[10] = BSK_4H_Eotaxin3: BioMAP Diversity Plus: 4H Assay for Eotaxin 3 Biomarker Activity (AID 2283000); conditions: primary human endothelial cells (HUVEC); actives raise or lower the signal
In short: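 HUVEC, 24 h post-dose, ELISA for Eotaxin-3/CCL26. Gain or loss of signal fitted bidirectionally vs DMSO baseline.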

[11] = molecular target: human Peroxisome Proliferator-activated Receptor alpha (PPARa), PPARA (gene 5465) (UniProt Q07869); assay: ATG_PPARa_TRANS: Attagene TRANS-FACTORIAL HepG2 Assay for human Peroxisome Proliferator-activated Receptor alpha (PPARa) (AID 2283001; active = hit-call score of the fitted dose curve at least 0.9, where 1 is the maximum;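 for AC50: potency for gain of reporter signal over DMSO so agonist or activator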)
In short: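 Reporter transcripts quantified by RT-PCR plus capillary electrophoresis after 24 h treatment, fitted upward relative to DMSO. Cells: human HepG2 transiently carrying multiple GAL4-UAS reporter units driven by NR-Gal4 chimeras.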

[12] = read-out: Intercellular Adhesion Molecule 1 (ICAM1), ICAM1 (gene 3383); assay: BSK_3C_ICAM1: BioMAP Diversity Plus: 3C Assay for Intercellular Adhesion Molecule 1 (ICAM1) Biomarker Activity (AID 2283003); conditions: primary human endothelial cells (HUVEC); actives raise or lower the signal
In short: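 Chemicals are dosed onto primary human umbilical vein endothelium (3C system). After 24 h, ICAM-1 is measured by ELISA, and responses are fitted bidirectionally relative to DMSO.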

[13] = molecular target: human Retinoic Acid Receptor beta (RARb), RARB (gene 5915) (UniProt P10826); assay: ATG_RARb_TRANS: Attagene TRANS-FACTORIAL HepG2 Assay for human Retinoic Acid Receptor beta (AID 2283004; active = hit-call score of the fitted dose curve at least 0.9, where 1 is the maximum)
In short: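 HepG2 cells transiently transfected with multiplexed GAL4-UAS reporter units expressing chimeric NR–Gal4 fusions; 24 h compound exposure. Reporter mRNA quantified by RT-PCR, 6-FAM labelling, HpaI digestion and capillary electrophoresis; gain-of-signal fitted against DMSO baseline.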

[14] = molecular target: Retinoic acid receptor alpha (Homo sapiens) (UniProt P10276); assay: ATG_RARa_TRANS: Attagene TRANS-FACTORIAL HepG2 Assay for human Retinoic Acid Receptor alpha (RARa) (AID 2283005; active = hit-call score of the fitted dose curve at least 0.9, where 1 is the maximum)
In short: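 Reporter transcripts, measured by RT-PCR with fluorescent labeling and capillary electrophoresis after 24 h dosing, reflect activity of an exogenous human RARa–GAL4 fusion in transiently transfected HepG2. Fitted for increase relative to DMSO.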

[15] = BSK_3C_Proliferation: Cell Proliferation Assessment in the BioMAP Diversity Plus: 3C Assay (AID 2283006); conditions: primary human endothelial cells (HUVEC);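 for AC50: potency may reflect either rise or fall in cell number versus DMSO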
In short: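 Cells (human umbilical vein endothelial, sub-confluent) receive test chemical; after 48 h they are fixed in 10% trichloroacetic acid, stained with 0.1% SRB and read at 560 nm. Activity is referenced to DMSO, fitting increases and decreases.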

[16] = molecular target: Peroxisome proliferator-activated receptor gamma (Homo sapiens) (UniProt P37231); assay: ATG_PPARg_TRANS: Attagene TRANS-FACTORIAL HepG2 Assay for human Peroxisome Proliferator-activated Receptor-gamma (PPARg) (AID 2283007; active = hit-call score of the fitted dose curve at least 0.9, where 1 is the maximum)
In short: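 Multiplexed reporter transcription units in HepG2, 24 h dosing, reporter transcripts quantified by fluorescent RT-PCR and capillary electrophoresis. Increase over DMSO scored.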

[17] = molecular target: Nuclear receptor subfamily 1 group I member 2 (Homo sapiens) (UniProt O75469); assay: ATG_PXR_TRANS: Attagene TRANS-FACTORIAL HepG2 Assay for human Pregnane X Receptor (PXR) (AID 2283008; active = hit-call score of the fitted dose curve at least 0.9, where 1 is the maximum)
In short: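 HepG2 transfected (FuGene 6) with GAL4-UAS reporter units + PXR-Gal4 chimera; dosed 24 h. Total RNA → oligo(dT) RT → PCR → 6-FAM primer extension → HpaI cut → CE. Gain-of-signal vs DMSO.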

[18] = molecular target: human Retinoic Acid Receptor gamma (RARg), RARG (gene 5916) (UniProt P13631); assay: ATG_RARg_TRANS: Attagene TRANS-FACTORIAL HepG2 Assay for human Retinoic Acid Receptor gamma (RARg) (AID 2283009; active = hit-call score of the fitted dose curve at least 0.9, where 1 is the maximum)
In short: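 TRANS format measured activity of exogenous NR-GAL4 fusion (RARg) in transfected HepG2 liver cells after 24 h dosing. Induced reporter RNA was detected by RT-PCR/capillary electrophoresis fluorescence, analysed in the positive direction against DMSO.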

[19] = molecular target: human Peroxisome Proliferator-activated Receptor delta (PPARd), PPARD (gene 5467) (UniProt Q03181); assay: ATG_PPARd_TRANS: Attagene TRANS-FACTORIAL HepG2 Assay for human Peroxisome Proliferator-activated Receptor delta (PPARd) (AID 2283002; active = hit-call score of the fitted dose curve at least 0.9, where 1 is the maximum)
In short: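 Read-out is induced reporter mRNA, quantified by RT-PCR with fluorescent labelling and capillary electrophoresis after 24 h dosing. Cells are HepG2 transiently carrying multiple GAL4-UAS reporter units driven by exogenous NR-GAL4 chimeras; DMSO serves as baseline.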

[20] = molecular target: human RAR-related Orphan Receptor gamma (RORg), RORC (gene 6097) (UniProt P51449); assay: ATG_RORg_TRANS: Attagene TRANS-FACTORIAL HepG2 Assay for human RAR-related Orphan Receptor gamma (RORg) (AID 2283011; active = hit-call score of the fitted dose curve at least 0.9, where 1 is the maximum)
In short: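 Readout: reporter transcript induction (RT-PCR, fluorescent primer extension, capillary electrophoresis) after 24 h compound exposure of transiently transfected HepG2 cells carrying a RORg-Gal4 chimera and GAL4-UAS reporters; DMSO served as baseline, with increasing signal fitted.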

Measured: AC50

Peroxisome proliferator-activated receptor gamma (Homo sapiens), sequence (P37231 whole entry, looked up): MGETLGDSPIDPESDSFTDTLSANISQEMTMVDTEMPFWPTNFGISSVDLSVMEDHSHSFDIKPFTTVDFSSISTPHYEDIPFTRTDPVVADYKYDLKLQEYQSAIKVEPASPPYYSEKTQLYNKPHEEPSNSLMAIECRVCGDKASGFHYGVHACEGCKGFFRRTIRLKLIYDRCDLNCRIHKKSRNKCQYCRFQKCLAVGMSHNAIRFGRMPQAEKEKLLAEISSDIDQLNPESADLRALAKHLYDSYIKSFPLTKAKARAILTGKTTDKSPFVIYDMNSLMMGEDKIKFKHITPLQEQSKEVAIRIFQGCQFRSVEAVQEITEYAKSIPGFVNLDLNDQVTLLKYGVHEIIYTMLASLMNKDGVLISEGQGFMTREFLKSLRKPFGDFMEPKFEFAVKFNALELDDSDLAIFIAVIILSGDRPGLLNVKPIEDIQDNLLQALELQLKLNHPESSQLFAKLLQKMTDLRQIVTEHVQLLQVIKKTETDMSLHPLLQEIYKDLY
human Retinoic Acid Receptor beta (RARb), RARB (gene 5915), sequence (P10826 whole entry, looked up, the tested form may be a part): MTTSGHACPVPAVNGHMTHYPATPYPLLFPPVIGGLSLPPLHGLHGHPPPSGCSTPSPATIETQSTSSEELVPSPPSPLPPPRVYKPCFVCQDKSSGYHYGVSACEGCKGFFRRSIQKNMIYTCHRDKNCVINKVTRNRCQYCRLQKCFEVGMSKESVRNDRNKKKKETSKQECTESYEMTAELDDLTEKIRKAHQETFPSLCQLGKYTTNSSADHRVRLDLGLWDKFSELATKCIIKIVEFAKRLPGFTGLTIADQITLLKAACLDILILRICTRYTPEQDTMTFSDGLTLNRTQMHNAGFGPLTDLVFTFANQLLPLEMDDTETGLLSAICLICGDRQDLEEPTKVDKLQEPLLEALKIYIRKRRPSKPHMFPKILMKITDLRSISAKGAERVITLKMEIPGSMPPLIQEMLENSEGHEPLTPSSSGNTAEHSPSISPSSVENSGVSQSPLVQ
human Peroxisome Proliferator-activated Receptor delta (PPARd), PPARD (gene 5467), sequence (Q03181 whole entry, looked up, the tested form may be a part): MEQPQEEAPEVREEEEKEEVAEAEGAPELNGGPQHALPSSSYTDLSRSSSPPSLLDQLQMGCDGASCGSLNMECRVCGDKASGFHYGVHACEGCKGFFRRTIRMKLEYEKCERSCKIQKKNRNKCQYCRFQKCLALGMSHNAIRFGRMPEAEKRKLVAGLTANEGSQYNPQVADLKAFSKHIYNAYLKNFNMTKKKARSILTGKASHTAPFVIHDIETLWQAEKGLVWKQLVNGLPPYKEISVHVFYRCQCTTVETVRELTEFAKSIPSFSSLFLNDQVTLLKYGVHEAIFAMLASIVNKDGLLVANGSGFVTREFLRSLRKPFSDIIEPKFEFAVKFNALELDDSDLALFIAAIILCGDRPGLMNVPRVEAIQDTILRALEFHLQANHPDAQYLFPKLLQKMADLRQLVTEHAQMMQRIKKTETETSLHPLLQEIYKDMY
Myc proto-oncogene protein (Homo sapiens), sequence (P01106 whole entry, looked up, the tested form may be a part): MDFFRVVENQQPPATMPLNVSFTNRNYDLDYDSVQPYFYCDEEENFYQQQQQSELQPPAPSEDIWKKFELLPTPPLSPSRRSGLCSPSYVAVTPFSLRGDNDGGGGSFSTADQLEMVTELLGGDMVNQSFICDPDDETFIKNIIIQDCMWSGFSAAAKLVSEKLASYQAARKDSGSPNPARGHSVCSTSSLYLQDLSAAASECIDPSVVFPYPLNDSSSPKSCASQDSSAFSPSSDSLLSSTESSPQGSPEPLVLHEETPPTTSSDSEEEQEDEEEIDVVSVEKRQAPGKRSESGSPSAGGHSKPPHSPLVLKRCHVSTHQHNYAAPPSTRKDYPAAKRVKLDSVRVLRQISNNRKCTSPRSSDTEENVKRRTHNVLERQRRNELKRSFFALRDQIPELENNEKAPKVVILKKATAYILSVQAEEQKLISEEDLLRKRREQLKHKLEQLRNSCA
Nuclear receptor subfamily 1 group I member 2 (Homo sapiens), sequence (O75469 whole entry, looked up, the tested form may be a part): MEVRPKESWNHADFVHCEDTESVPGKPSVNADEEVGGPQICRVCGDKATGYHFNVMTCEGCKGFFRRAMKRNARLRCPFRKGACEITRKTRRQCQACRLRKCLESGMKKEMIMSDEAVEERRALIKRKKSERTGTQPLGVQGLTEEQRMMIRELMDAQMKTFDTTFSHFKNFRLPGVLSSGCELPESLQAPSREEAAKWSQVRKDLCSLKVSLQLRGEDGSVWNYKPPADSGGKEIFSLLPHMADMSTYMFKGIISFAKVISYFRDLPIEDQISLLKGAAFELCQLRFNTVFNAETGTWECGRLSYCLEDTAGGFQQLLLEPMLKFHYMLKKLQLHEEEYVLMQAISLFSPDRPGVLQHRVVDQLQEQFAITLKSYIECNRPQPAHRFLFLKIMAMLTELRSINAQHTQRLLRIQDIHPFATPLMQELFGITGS
human Peroxisome Proliferator-activated Receptor alpha (PPARa), PPARA (gene 5465), sequence (Q07869 whole entry, looked up, the tested form may be a part): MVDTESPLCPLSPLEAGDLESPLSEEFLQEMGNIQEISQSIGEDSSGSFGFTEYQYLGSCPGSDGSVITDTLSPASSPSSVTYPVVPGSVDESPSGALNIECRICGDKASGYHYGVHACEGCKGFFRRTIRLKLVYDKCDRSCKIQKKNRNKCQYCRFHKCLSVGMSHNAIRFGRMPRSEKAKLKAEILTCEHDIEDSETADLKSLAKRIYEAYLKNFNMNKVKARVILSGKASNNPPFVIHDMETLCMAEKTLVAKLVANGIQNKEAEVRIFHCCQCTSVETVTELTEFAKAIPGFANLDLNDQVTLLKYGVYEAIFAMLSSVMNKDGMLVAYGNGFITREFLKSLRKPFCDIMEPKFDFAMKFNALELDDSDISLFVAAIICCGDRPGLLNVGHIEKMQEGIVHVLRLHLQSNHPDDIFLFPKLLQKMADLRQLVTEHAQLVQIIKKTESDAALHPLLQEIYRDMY
Cellular tumor antigen p53 (Homo sapiens), sequence (P04637 whole entry, looked up, the tested form may be a part): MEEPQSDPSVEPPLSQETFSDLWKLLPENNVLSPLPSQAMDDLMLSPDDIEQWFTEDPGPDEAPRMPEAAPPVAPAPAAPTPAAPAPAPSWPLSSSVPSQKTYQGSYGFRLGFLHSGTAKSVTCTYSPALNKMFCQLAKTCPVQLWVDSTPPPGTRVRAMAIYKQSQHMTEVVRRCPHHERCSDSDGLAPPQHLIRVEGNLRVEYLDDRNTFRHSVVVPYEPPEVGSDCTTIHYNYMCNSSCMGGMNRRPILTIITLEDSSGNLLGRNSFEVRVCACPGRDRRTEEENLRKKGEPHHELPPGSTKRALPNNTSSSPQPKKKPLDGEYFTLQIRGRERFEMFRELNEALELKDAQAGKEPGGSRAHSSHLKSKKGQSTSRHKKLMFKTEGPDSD
Retinoic acid receptor alpha (Homo sapiens), sequence (P10276 whole entry, looked up, the tested form may be a part): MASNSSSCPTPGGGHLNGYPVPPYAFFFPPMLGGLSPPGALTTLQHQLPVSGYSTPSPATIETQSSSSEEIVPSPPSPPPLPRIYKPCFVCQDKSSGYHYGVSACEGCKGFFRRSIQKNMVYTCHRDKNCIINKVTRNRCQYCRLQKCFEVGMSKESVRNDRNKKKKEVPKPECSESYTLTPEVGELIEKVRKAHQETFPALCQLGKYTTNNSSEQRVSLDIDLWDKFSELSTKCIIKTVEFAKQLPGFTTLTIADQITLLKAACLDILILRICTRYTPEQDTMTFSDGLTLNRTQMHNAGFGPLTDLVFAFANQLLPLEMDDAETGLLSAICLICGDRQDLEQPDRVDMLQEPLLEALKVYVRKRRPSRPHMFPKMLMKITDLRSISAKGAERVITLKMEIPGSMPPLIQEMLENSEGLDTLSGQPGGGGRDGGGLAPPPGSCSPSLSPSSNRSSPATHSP
human Retinoic Acid Receptor gamma (RARg), RARG (gene 5916), sequence (P13631 whole entry, looked up, the tested form may be a part): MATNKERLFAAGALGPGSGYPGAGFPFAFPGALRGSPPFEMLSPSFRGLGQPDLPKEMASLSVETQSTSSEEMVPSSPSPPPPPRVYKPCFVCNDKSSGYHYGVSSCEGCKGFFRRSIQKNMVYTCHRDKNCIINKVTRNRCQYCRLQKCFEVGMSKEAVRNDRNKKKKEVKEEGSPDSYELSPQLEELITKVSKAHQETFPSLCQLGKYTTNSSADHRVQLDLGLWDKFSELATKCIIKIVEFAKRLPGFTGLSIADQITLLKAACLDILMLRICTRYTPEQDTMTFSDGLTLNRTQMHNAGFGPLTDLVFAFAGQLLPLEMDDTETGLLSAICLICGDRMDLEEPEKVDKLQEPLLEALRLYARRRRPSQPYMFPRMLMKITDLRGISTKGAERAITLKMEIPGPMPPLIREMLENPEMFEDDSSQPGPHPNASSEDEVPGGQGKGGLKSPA
human RAR-related Orphan Receptor gamma (RORg), RORC (gene 6097), sequence (P51449 whole entry, looked up, the tested form may be a part): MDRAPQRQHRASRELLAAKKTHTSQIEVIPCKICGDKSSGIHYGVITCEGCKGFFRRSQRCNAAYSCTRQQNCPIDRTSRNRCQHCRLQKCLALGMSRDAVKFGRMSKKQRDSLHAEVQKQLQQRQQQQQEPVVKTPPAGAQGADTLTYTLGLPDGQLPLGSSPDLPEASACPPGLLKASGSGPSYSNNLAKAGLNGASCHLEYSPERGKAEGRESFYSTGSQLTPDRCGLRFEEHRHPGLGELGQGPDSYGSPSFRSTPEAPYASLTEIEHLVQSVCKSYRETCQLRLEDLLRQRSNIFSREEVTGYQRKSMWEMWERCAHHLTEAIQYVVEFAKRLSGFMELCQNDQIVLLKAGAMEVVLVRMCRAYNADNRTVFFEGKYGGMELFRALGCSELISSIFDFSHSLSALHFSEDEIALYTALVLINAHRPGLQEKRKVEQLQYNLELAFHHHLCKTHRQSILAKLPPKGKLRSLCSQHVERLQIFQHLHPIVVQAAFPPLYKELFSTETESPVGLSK

O=[Si]=O
not listed: [19] | [20]
inactive: all other assays above

CCCCCCC(C=O)=Cc1ccccc1
inactive: [1] | [3] | [5] | [19] | [13] | [17]
active: [1] 60 µM | [4] 27.8 µM and 41 µM | [5] 159 µM | [7] 27.4 µM | [8] 36.6 µM | [9] 35.6 µM | [10] 36.6 µM | [11] 27.2 µM and 15.8 µM | [12] 36.6 µM | [15] 31.8 µM | [16] 27.4 µM and 6.91 µM | [17] 100 µM

CCOCCOCCO
not listed: [13] | [14] | [17] | [18] | [19] | [20]
inactive: all other assays above

Oc1ccc(O)cc1
active: [4] 16.6 µM | [9] 15.6 µM | [10] 20 µM | [15] 20 µM
not listed: [17] | [19] | [20]
inactive: all other assays above

c1ccc2occc2c1
not listed: [13] | [14] | [16] | [17] | [18] | [19]
inactive: all other assays above

COC(=O)CCCC(=O)OC
not listed: [11] | [13] | [14] | [16] | [17] | [18] | [20]
inactive: all other assays above

CCCCCCCC(=O)OC
not listed: [13] | [14] | [16] | [18] | [19] | [20]
inactive: all other assays above
